Compound activity from PubChem BioAssay.
This is a sample that favours compounds with a hit; in the whole collection about 6.1% have one here.
D1 antag – human D1 dopamine receptor antagonism; activity change, negative = inhibition, % at 10 µM; HEK293 TREx D1 cells, calcium flux, dopamine EC80; active compounds read low; 360,000 compounds, 3.2% hits; in the data active = activity change below about -30%; also: % is scaled to controls: 0 for no effect and ±100 for the full control effect
Target sequence (P21728 whole entry, looked up): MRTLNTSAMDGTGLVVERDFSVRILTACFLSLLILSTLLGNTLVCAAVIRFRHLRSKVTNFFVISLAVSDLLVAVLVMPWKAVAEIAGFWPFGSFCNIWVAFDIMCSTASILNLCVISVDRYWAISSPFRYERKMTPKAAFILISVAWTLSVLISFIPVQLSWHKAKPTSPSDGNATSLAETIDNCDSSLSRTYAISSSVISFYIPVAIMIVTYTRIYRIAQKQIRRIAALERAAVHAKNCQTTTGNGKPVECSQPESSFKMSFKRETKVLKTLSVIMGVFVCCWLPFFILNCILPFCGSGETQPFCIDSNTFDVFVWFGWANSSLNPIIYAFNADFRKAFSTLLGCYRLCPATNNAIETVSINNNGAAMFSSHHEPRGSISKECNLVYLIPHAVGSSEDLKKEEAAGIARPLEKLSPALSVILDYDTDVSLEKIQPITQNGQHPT
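Tetracycline-induced HEK293 Trex D1 cells, force-coupled to calcium, dye-loaded; compounds added and read 180 s, then EC80 dopamine added and calcium flux tracked kinetically another 180 s.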
DRD3 agonist – agonists of human D3 dopamine receptor; P35462; AID 652048; D3R DiscoveRx beta-arrestin cells, luminescence, 90 min; max activation, %; 410,000 compounds, 0.58% hits; in the data active = max activation above about 30%; also: 0% is about no effect
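Agonist-mode cell screen: cells plated at 1500/well and incubated overnight at 37 °C, then exposed to library compounds for 90 min at 37 °C. Detection reagent was added for 30–60 min at room temperature, and luminescence was read.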
D1 ag – activates the human D1 dopamine receptor; HEK293 T-REx D1 cells, calcium flux, agonist mode; activation, % at 2 µM; 360,000 compounds, 1% hits; AID 504660; in the data active = activation above about 30%; also: 0% is about no effect
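Agonism was scored from calcium flux recorded over 180 s (1 read/s) after pintool compound addition, following a 10-cycle baseline. Cells were inducible force-coupled HEK293 TREx D1, plated overnight at 30 C and loaded with no-wash calcium dye.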
D1 potentiator – enhances dopamine response at the human D1 receptor; P21728; HEK293 TREx D1 cells, calcium flux, dopamine EC20 potentiation; potentiation, % at 10 µM; 360,000 compounds, 0.036% hits; in the data active = potentiation above about 30%; also: 0% is about no effect
DRD3 antagonist – D3 dopamine receptor (human) antagonism; D3R cells, DiscoveRx beta-arrestin luminescence, antagonist mode; active compounds read low; P35462; max response, negative = inhibition, %; 360,000 compounds, 2.5% hits; in the data active = max response below about -50%; also: % is scaled to controls: 0 for no effect and ±100 for the full control effect
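Cells expressing the human receptor were seeded at 1500 cells/well, incubated overnight at 37 degrees C in 5% CO2, then exposed to library compounds with dopamine controls for 90 minutes at 37 degrees C before luminescent detection.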
The depositor's hits bear a star.

For O=C(Nc1ccc(Cl)cc1)c1ccc2nsnc2c1 the results were D1 antag -46.9*, DRD3 agonist -20.2, D1 ag 19.6, D1 potentiator -14.9 and DRD3 antagonist -19.9.
Screening CCn1nc(NC(C)=O)c2cc3cccc(C)c3nc21 returned D1 antag -3.5, DRD3 agonist 0.3, D1 ag 1.0, D1 potentiator 3.9 and DRD3 antagonist -5.1.
Cc1cccc2sc(N(CCCN(C)C)C(=O)c3ccco3)nc12 was read as D1 antag -6.2, DRD3 agonist -3.8, D1 ag 7.6, D1 potentiator -3.8 and DRD3 antagonist -13.0.
`O=C(COC(=O)COc1cccc(C(F)(F)F)c1)Nc1ccc(N2CCOCC2)cc1` gave D1 antag -40.1*, DRD3 agonist -0.1, D1 ag 7.2, D1 potentiator -8.8 and DRD3 antagonist 14.3.
`COc1cc(NC(=O)CCc2nnc3ccc(N4CCN(C)CC4)nn23)cc(OC)c1` gave D1 antag -3.8, DRD3 agonist -12.0, D1 ag 5.1, D1 potentiator 12.7 and DRD3 antagonist -3.8.
Screening Cc1ccccc1CNc1nc(N(C)C)nc2c1cnn2C returned D1 antag 14.9, DRD3 agonist -4.1, D1 ag -2.0 and D1 potentiator 0.1.
For O=C(C1CCCN(Cc2ccccc2)C1)N1CCc2ccccc2C1 (stereo not given) the results were D1 antag -7.0, DRD3 agonist -44.9, D1 ag -0.8, D1 potentiator -3.0 and DRD3 antagonist -88.7*.
Cc1cc(OC(C)C(=O)NCC2CCCO2)cc(C)c1Cl (stereo not given) was read as D1 antag -3.9, DRD3 agonist 1.4, D1 ag 1.8, D1 potentiator -0.9 and DRD3 antagonist 6.5.
Screening CCc1c(C2(O)CCCCC2)[nH]c2cnccc12 returned DRD3 agonist -7.3, D1 ag 5.8, D1 potentiator -0.1 and DRD3 antagonist -52.5*.
For COc1cccc(CNC(=O)CCCn2ccc3cc(S(=O)(=O)N4CCCC4)ccc32)c1 the results were D1 antag 1.3, DRD3 agonist 7.7, D1 ag 6.6, D1 potentiator -3.8 and DRD3 antagonist 4.2.
Screening CCOC(=O)c1cccc(NC(=O)NC(C)c2c(-n3cccc3)sc3c2CCN(C)C3)c1 (stereo not given) returned D1 antag 0.6, DRD3 agonist -18.0, D1 ag 36.3* and D1 potentiator -3.1.
Screening Fc1ccc(CNc2nc3c(-c4ccc(F)cc4)nnn3c3ccccc23)cc1 returned D1 antag 3.1, DRD3 agonist 4.7, D1 ag 2.0 and D1 potentiator 0.5.
Screening CCCN(CCC)S(=O)(=O)c1ccc(C(=O)OCCN2C(=O)c3cccc4c(N5CCOCC5)ccc(c34)C2=O)cc1 returned D1 antag -16.3, DRD3 agonist 1.3, D1 ag 113.2*, D1 potentiator 1.4 and DRD3 antagonist 23.3.
Screening CCOc1ccccc1CNC(=O)c1ccc2c(c1)nc1n2CCCCC1 returned D1 antag -12.2, DRD3 agonist -12.1, D1 ag -0.6 and D1 potentiator 3.2.
CCOc1ccc(NC(=O)CCC(=O)NNS(=O)(=O)c2ccccc2[N+](=O)[O-])cc1 was read as D1 antag 3.7, DRD3 agonist -13.1, D1 ag 224.0*, D1 potentiator -4.0 and DRD3 antagonist -1.0.
Screening O=C(Nc1ccc2c(c1)OCO2)c1cc(C2CCCN(C(=O)C3CCCCC3)C2)on1 (stereo not given) returned DRD3 agonist 8.2 and DRD3 antagonist 35.7.
`CCN1C(=S)SC(=O)C1=C1C=C(C)N(Cc2ccco2)C(C)=C1` gave D1 antag -8.6, DRD3 agonist -9.2, D1 ag 170.6*, D1 potentiator 5.3 and DRD3 antagonist -8.6.
Screening CC(C)CN(C(=O)C1COc2ccccc2O1)c1c(N)n(CC(C)C)c(=O)[nH]c1=O (stereo not given) returned D1 antag 24.2, DRD3 agonist 3.1, D1 ag 2.4, D1 potentiator -7.2 and DRD3 antagonist 12.9.
